We go through two compounds from PubChem BioAssay AID720630 (Broad Institute, 2013).

Records with an inconclusive call do not appear. Active and inactive are the calls of the source. The rule behind the calls is not given here.

A short description of this assay: caspase-3/7 apoptosis induction in HUVEC, dose response, mechanism study for HRAS target identification, cell-based, multiple timepoints, luminescence, dry powder (AID 720630). To be noted: caspase-3/7 luminescence; for caspase activation: at 35 µM (top of the series).
Setting [1] is: measured here: max caspase activation timepoint 1, at 0.001 µM, test 1, stronger effect = higher value.

`CCC(=O)N(c1ccc(OC)c(Cl)c1)C(C(=O)NCCc1ccccc1)c1cccs1` (stereo not drawn): the caspase activation is 8.9% (inactive). For the same compound, the max activity under setting [1] was -18.6%. Also, the max activity (measured here: max caspase activation timepoint 2, at 16 µM, test 2, stronger effect = higher value) was -23.7%. In addition, the max activity (measured here: max caspase activation timepoint 3, at 4.2 µM, test 3, stronger effect = higher value) is -13.9%.
`Cc1onc(C(=O)N2CCN(C(c3ccc(Cl)cc3)c3ccc(Cl)cc3)CC2)c1[N+](=O)[O-]`: the caspase activation was -6.38% (inactive). Further, under setting [1], the max activity was -21.9%. Where the note is “measured here: max caspase activation timepoint 2, at 1 µM, test 2, stronger effect = higher value”, the max activity was -18.4%. Also, for the setting “measured here: max caspase activation timepoint 3, at 0.008 µM, test 3, stronger effect = higher value”, the max activity was -32.1%.
